Screening results: PubChem BioAssay, National Center for Advancing Translational Sciences (NCATS)
Compounds with a hit are over-represented: about 7.5% of the library has one in this group of screens.
ELG1 genotoxic = genotoxicity induction in ELG1-luciferase HEK293T cells; HEK293T ELG1-luciferase reporter, luminescence, 16 h; Potency, µM (doses to about 46 µM), for inactives: top-dose activity change, positive = activation, hits mostly activators; 330,000 compounds, 1.3% hits; further: % of control where 0% means no effect; nearly all actives have a fitted effect of over 60% in size
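HEK293T cells expressing luciferase-tagged ELG1 were exposed to compound or DMSO vehicle for 16 hr at 37 °C and 5% CO2. Luciferase activity was then measured with ONE-Glo after 30 min at room temperature.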
NPC1 prom act = NPC1 promoter activation; Huh7 NPC1 promoter luciferase reporter, 24 h; Potency, µM (titrated, usually from 9.22 µM), for inactives: at the top dose activation, actives largely listed as activators; 320,000 compounds, 2.4% hits; further: % of control where 0% means no effect; nearly all actives have a fitted effect of over 60% in size
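In 1536-well qHTS, Huh7 cells harboring an NPC1 promoter–luciferase construct received compound for 24 h; activation was quantified by luminescence following luciferase reagent addition.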
FLuc modulator = inhibits or activates purified firefly luciferase, miR-21 counter-screen | P08659 | purified FLuc, Km substrates, luminescence inhibition | Potency, µM (highest dose often 57.5 µM), for inactives: at the top dose activity change, negative = inhibition, usual class: inhibitors | 360,000 compounds, 6.9% hits | AID 588342;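 further: plate controls were vehicle for no effect and reference inhibitor for full effect; nearly all actives have a fitted effect of over 55% in size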
Target sequence (P08659 whole entry, looked up): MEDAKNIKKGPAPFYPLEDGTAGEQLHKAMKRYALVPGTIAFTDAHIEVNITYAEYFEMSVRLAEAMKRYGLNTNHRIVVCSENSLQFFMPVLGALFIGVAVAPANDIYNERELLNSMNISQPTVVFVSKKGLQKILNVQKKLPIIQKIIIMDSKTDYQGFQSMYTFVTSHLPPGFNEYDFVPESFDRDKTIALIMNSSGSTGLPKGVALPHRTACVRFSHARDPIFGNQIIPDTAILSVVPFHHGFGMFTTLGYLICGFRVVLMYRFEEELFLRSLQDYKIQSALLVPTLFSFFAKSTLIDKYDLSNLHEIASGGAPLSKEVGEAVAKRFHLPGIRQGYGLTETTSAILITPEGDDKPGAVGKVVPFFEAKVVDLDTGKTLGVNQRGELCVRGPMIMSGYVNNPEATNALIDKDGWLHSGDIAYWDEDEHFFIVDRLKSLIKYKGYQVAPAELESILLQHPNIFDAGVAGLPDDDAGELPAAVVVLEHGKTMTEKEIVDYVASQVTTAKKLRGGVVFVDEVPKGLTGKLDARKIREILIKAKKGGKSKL
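Purified P. pyralis luciferase, 10 nM final, with Km-level 10 uM D-luciferin and 10 uM ATP in 50 mM Tris acetate pH 7.5, 10 mM Mg acetate, 0.01% Tween-20, 0.05% BSA; 6-point qHTS titration about 60 µM downward; luminescence read.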
Rab9 promoter act = activators of Rab9 promoter; Huh7 Rab9 promoter-luciferase reporter, luminescence, 24 h; Potency, µM (top dose mostly 9.22 µM), without a hit: at the top dose activation, negative = inhibition, usual class: activators; 320,000 compounds, 2.8% hits; AID 485297; further: % of control where 0% means no effect; nearly all actives have a fitted effect of over 60% in size
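Using Huh7 cells stably transfected with Rab9 promoter–luciferase, compounds were incubated 24 h at 37 °C, 5% CO2; luciferase luminescence was read 10 min after reagent addition.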
SMN2 splice enh = SMN2 splice variant enhancement; AID 1458; Potency, µM (top dose mostly 46.1 µM), for the others: at the highest dose activity change, positive = activation, most hits filed as activators; 210,000 compounds, 2.8% hits; HEK293 SMN2-luciferase splicing reporter, luminescence, 30-36 h; further: % of control where 0% means no effect; nearly all actives have a fitted effect of over 55% in size
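HEK293 cells carry an SMN2 […]–luciferase reporter in which exon 7 inclusion puts luciferase in frame. Cells were plated 10-12 h before compound addition, then incubated 30-36 h at 37C. ONE-Glo luminescence was read; sodium butyrate at 4.5 mM final served as control.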
An asterisk follows results filed as active; ? = inconclusive; nt = no result shown; [ ] = another dose, or the depositor's remark. The call rests on the fitted dose curve; in most records, active means well fitted curve in the direction sought with a large enough effect; inconclusive means small, poorly fitted or top-dose-only effect, or another doubt; inactive means no such curve, though single readings can be large; an effect the other way counts as inactive or inconclusive. Potency means the concentration at half of the fitted maximal effect.

SMILES	ELG1 genotoxic	NPC1 prom act	FLuc modulator	Rab9 promoter act	SMN2 splice enh
COc1cccc2c(N/N=C/c3ccccc3)cc(C)nc12	-1.2%	-0.2%	1.5%	-5.4%	nt
COc1ccc(NC(=O)c2sc3nc(C)cc(C)c3c2N)cc1	?	1.58µM*	3.79µM*	1.26µM*	nt
C=C1CCC[C@]2(C)C[C@H]3OC(=O)C(CN4CC(C)OC(C)C4)[C@H]3C[C@@H]12 (stereo not given in full)	-6.9%	-3.3%	2.8%	-2.6%	nt
C=CCNC(=O)N1CCCC(C(=O)c2cccc(OC(C)C)c2)C1 (stereo not given)	?	?	16.9µM*	3.55µM*	nt
O=[N+]([O-])c1ccccc1/C=C/C=N/N1CCCCC1	4.61µM*	?	10.7µM*	2.24µM*	15.8µM*
COc1cccc(OCC(O)CN2CCC(CN3C(=O)c4cccc5cccc(c45)C3=O)CC2)c1 (stereo not given)	-7.6%	-4.1%	4.6%	-11.1%	-42.4%
COc1ccc(C(=O)Nc2cccc(-c3ccc4nncn4n3)c2)cc1	-6.2%	-3.4%	16.9µM*	-4.4%	-5.3%
COc1cc2c(cc1NC(=O)c1ccccc1F)CCCC2	?	7.0%	10.7µM*	?	22.4µM*
CC(=O)NC(CCS(C)(=O)=O)C(=O)Nc1nc(C)cs1 (stereo not given)	4.3%	0.4%	1.3%	-2.4%	-3.1%
Cc1ccc(NC(=O)C2=C(O)CCn3c2nc2ccccc23)cc1	0.8%	16.6%	12µM*	8.2%	-15.9%
O=C(O)CCc1ccc(-c2ccc(Br)cc2)o1	4.4%	11.2%	15.1µM*	5.4%	5.1%
O=C(NCC1CCCN(C(=O)c2cscn2)C1)c1ccc(-c2ccccc2)cc1 (stereo not given)	4.6%	-2.1%	16.9µM*	4.8%	nt
CCC(=O)Nc1c(-c2ccccc2Cl)c(=O)c2ccccc2n1C	-0.2%	-3.9%	-0.9%	-2.5%	nt
COc1ccc(C(C(=O)NC2CCCC2)N(Cc2cccnc2)C(=O)Cc2cccs2)c(OC)c1 (stereo not given)	0.2%	0.1%	0.9%	-8.3%	nt
Cc1ccc2oc(-c3cccc(NC(=O)Cc4ccc(Cl)cc4)c3)nc2c1	nt	nt	1.4%	nt	-5.5%
CN(C)C(=O)c1cn(-c2ccccc2)nc1-c1cc2ccccc2o1	-1.1%	-0.6%	23.9µM*	-4.2%	-9.2%
CCCCOc1ccc(C(=S)N2CCC(C(N)=O)CC2)cc1	?	?	23.9µM*	4.47µM*	?
Cc1ccc(S(=O)(=O)N2CCCCC2)cc1	-2.8%	-3.1%	-1.6%	1.0%	nt
CS(=O)(=O)N1CCc2cc(C(=O)N3CCOCC3)ccc21	-1.9%	-3.8%	7.4%	-7.1%	2.4%
COc1ccc(CCNC(=O)c2cc3ccccn3n2)c(OC)c1OC	3.7%	-5.2%	0.9%	3.5%	-24.3%
COc1cccc(C(=O)Nc2ccc(Cl)c(C(F)(F)F)c2)c1	1.0%	2.2%	21.3µM*	?	-4.9%
O=C(NNC(=O)c1cc(-c2ccccc2)nc2ccccc12)Nc1cccc(Cl)c1	-21.3%	-2.5%	?	0.1%	-16.4%
CCCn1c(SCC(=O)N(C)CC(=O)Nc2ccc(C)cc2)n[nH]c1=O	-1.0%	-1.5%	-2.0%	0.1%	nt
Cc1ccc(Cl)c(NC(=O)COC(=O)C2CCC2)c1Cl	1.6%	-2.2%	-2.6%	-0.2%	nt
CS(=O)(=O)c1ncc(Cl)c(C(=O)Nc2ccc(N3CCOCC3)cc2)n1	?	-43.3%	12µM*	-56.2%	25.8%
SMILES	ELG1 genotoxic	NPC1 prom act	FLuc modulator	Rab9 promoter act	SMN2 splice enh
Cc1nnc(C)c2c(C)n(-c3ccc(Cl)c(N)c3)c(C)c12	0.2%	2.8%	1.3%	-1.6%	nt
O=C(O)CC1SC(=O)N(Cc2ccccc2)C1=O (stereo not given)	3.0%	-4.8%	0.8%	-1.9%	-18.4%
COc1cccc(C(=O)Nc2cc(C(F)(F)F)ccc2Cl)c1	-0.6%	1.5%	?	1.3%	-14.2%
CC(NC(=O)CCCc1ccccc1)c1ccncc1 (stereo not given)	-5.7%	-3.4%	5.4%	-1.8%	nt
COc1cc(C(=O)Nc2cc(C)ccn2)ccc1OCC(=O)N1CCOCC1	?	1.5%	?	9.6%	nt
O=C(O)c1cc(-c2cc(C(=O)O)c3ccccc3n2)nc2ccccc12	-1.3%	0.1%	?	-2.0%	nt
COc1cc2c(cc1NC(=O)C(C)OC(=O)/C=C/c1ccc(OC(F)F)cc1)oc1ccccc12 (stereo not given)	0.3%	22.8%	-13.9%	26.9%	-35.6%
O=C(NCCCc1ccccc1)c1cncc(Br)c1	-1.9%	-2.1%	4.0%	2.0%	nt
Cc1ccc(-c2cc3c(N=O)c4ccccc4c-3n[nH]2)cc1	?	2.1%	0.0953µM*	?	-89.8%
CC(Oc1ccc2c(c1)oc(=O)c1ccccc12)C(=O)NC(Cc1c[nH]c2ccc(O)cc12)C(=O)O (stereo not given)	5.5%	1.2%	26.9µM*	0.0%	nt
COc1ccc(C(=O)Nc2ccc3c(c2)OCCO3)cc1S(=O)(=O)N1CCOCC1	-1.6%	-3.3%	nt	-2.8%	nt
Cn1c(COc2ccccc2)nnc1SCC(=O)c1cccc([N+](=O)[O-])c1	0.0%	-1.0%	-3.1%	6.4%	1.6%
COc1ccc(-c2cc(=O)oc3cc(OCC(=O)N(C)C)ccc23)cc1	1.6%	-3.3%	-0.8%	-37.3%	nt
Cc1nnc(SCC(=O)Nc2nnc(-c3ccccc3)o2)s1	6.0%	1.5%	19µM*	2.0%	nt
O=C1c2cccc3c(N4CCCCC4)ccc(c23)C(=O)N1c1cccc(O)c1	12.5%	0.2%	19µM*	0.2%	-10.1%
O=C(c1ccccc1)c1cnc(-c2ccccc2)s1	2.06µM*	0.501µM*	1.2µM*	0.316µM*	12.6µM*
C/C(=N\NC(=O)COc1ccc([N+](=O)[O-])cc1)c1ccco1	0.4%	-1.2%	0.3%	-2.9%	nt
C=CCn1c(SCC(=O)Nc2nnc(C)s2)nnc1-c1cccnc1	2.1%	-1.2%	5.1%	1.3%	22.7%
COCCOc1ccc(C(F)(F)F)cc1Nc1nc2ccccc2o1	?	-2.4%	15.1µM*	-1.5%	10.0%
COc1ccc(NC(=O)CN(C)C(=O)c2ccc(NS(=O)(=O)c3cccc([N+](=O)[O-])c3)cc2)cc1	-2.7%	3.1%	23.9µM*	-2.1%	nt
Cc1cccc(Oc2ccccc2NS(=O)(=O)c2ccc(CCC(=O)O)cc2)c1	-1.3%	-2.2%	-1.1%	-4.8%	nt
Cc1ccc(NC(=O)C(=O)C2C(=O)Nc3ccccc32)cc1 (stereo not given)	?	?	12µM*	?	nt
COc1ccc(/C=C2\SC(=S)N(CC(=O)N3CCN(C)CC3)C2=O)cc1	-0.1%	-3.2%	10.7µM*	-6.3%	nt
O=C(Cc1c(Cl)cccc1Cl)OCc1ccccn1	23.1µM*	25.1%	?	25.3%	nt
O=C(O)c1cccc(CSc2nnc(COc3ccccc3)o2)c1	-1.5%	-3.6%	?	-0.7%	?
CCn1nnc(NC(=O)c2cc3ccccc3o2)n1	14.6µM*	?	15.1µM*	?	31.6µM*
CCCCCCCCC	nt	nt	nt	nt	-6.2%
COc1ccc(/C=N/Nc2nc(Nc3ccccc3)nc(N3CCCCC3)n2)cc1OC	-6.6%	?	1.07µM*	?	19.1%
O=C(Nc1ccc(N2CCCCC2)cc1)c1ccc([N+](=O)[O-])o1	6.51µM*	0.501µM*	1.51µM*	2.51µM*	nt
O=C(Nc1ccccc1)c1ccc(C(=O)Nc2ccccc2)nc1	?	?	-11.9%	2µM*	7.3%
